Experimental data taken from PubChem BioAssay (NCATS).
Results filed as inconclusive are left out. Unmarked numbers belong to inactive results. Active and inactive are the calls of the source. Calls follow the shape of the full dose curve.

experiment: Cytotoxicity counterscreen for inhibitors of SARS-CoV-2 cell entry (AID 1645845); settings: cell viability (SARS-CoV-2 entry assay cells); series mostly up to 57.1 µM; activity change, negative = cytotoxicity: at the top concentration; also: nearly all actives have a fitted effect of over 50% in size
Procedure, shortened: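 48 h compound treatment (after 1 h preincubation), HEK293-ACE2 cells, 37 C/5% CO2; ATP luminescence endpoint; normalized to cell wells and media blanks.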
% is scaled to controls: 0 for no effect and ±100 for the full control effect; potency is read from the fitted curve at half-maximal effect.

SMILES	activity change, negative = cytotoxicity	outcome	Potency
CC(=O)N[C@H]1[C@H]([C@H](O)[C@H](O)CO)OC(C(=O)O)=C[C@@H]1N=C(N)N	0.225%	–	–
CC(O)COc1ccccc1 (centres undefined)	–	inactive	–
CCn1cc(C(=O)O)c(=O)c2cc(F)c(N3CCN(C)CC3)cc21	-13.5%	–	–
CN(C)CCOC(c1ccccc1)c1ccccc1	0.599%	–	–
CN1CCN(c2c(F)cc3c(=O)c(C(=O)O)cn(CCF)c3c2F)CC1	3.99%	–	–
Cc1c(F)cc2c(=O)c(C(=O)O)cn3c2c1CCC3C (centres undefined)	–	inactive	–
COc1cc(OC)cc(OC)c1	–	inactive	–
CCN[C@@H]1C[C@H](N)[C@@H](OC2OC(CN)=CCC2N)[C@H](O)[C@H]1O[C@H]1OC[C@](C)(O)[C@H](NC)[C@H]1O (some centres undefined)	0.776% [at 0.702 µM]	–	–
CN(Cc1ccc(C(C)(C)C)cc1)Cc1cccc2ccccc12	-22.3%	–	–
C[C@@H]1C[C@H]2[C@@H]3CCC4=CC(=O)C=C[C@]4(C)[C@@]3(Cl)[C@@H](O)C[C@]2(C)[C@@]1(OC(=O)c1ccco1)C(=O)CCl	–	–	inactive
C1CCN2C[C@@H]3C[C@@H](CN4CCCC[C@@H]34)[C@H]2C1	4.19%	–	–
N[C@@H](CSSC[C@H](N)C(=O)O)C(=O)O	0.929% [at 0.702 µM]	–	–
CCCCCC1Nc2cc(C(F)(F)F)c(S(N)(=O)=O)cc2S(=O)(=O)N1 (centres undefined)	–	inactive	–
CCCCC(=O)O[C@]1(C(=O)CO)[C@@H](C)C[C@H]2[C@@H]3CCC4=CC(=O)C=C[C@]4(C)[C@@]3(F)[C@@H](O)C[C@@]21C	–	–	inactive
Cc1c(C(=O)NN2CCCCC2)nn(-c2ccc(Cl)cc2Cl)c1-c1ccc(Cl)cc1	-4.71%	–	–
CC(C)(C)CC(=O)OCC(=O)[C@@]1(O)CC[C@H]2[C@@H]3CCC4=CC(=O)C=C[C@]4(C)[C@H]3[C@@H](O)C[C@@]21C	–	inactive	–
O=C(O)/C=C/c1ccc(Cn2ccnc2)cc1	–	–	inactive
NC(N)=N/N=C/c1c(Cl)cccc1Cl	–	inactive	–
Cc1cccc(C)c1NC(=O)C(C)N (centres undefined)	1.42%	–	–
CC1=C(C)C(=O)C(C(CCCCCC(=O)O)c2ccccc2)=C(C)C1=O (centres undefined)	–	–	inactive

SMILES	activity change, negative = cytotoxicity	outcome	Potency
CC(C)Cc1ccc(C(C)C(=O)OCc2ccccn2)cc1 (centres undefined)	–	inactive	–
O=C(O)CCc1nc(-c2ccccc2)c(-c2ccccc2)o1	–	inactive	–
CC(C)NCC(O)COc1ccc(COCCOC(C)C)cc1 (centres undefined)	–	inactive	–
NCCc1ccc(O)c(O)c1	–	–	inactive
O=C1OC2(c3ccc(O)cc3Oc3cc(O)ccc32)c2ccccc21	4.87%	–	–
O=C(CCCN1CC=C(n2c(=O)[nH]c3ccccc32)CC1)c1ccc(F)cc1	–	inactive	–
O=C(O)CCNC(=O)c1ccccc1	–	inactive	–
CC(C)N=C(N)/N=C(\N)Nc1ccc(Cl)cc1	-0.717%	–	–
C=CC[N+]1([C@H]2C[C@H]3[C@@H]4CC[C@H]5C[C@H](OC(C)=O)[C@@H](N6CCCCC6)C[C@]5(C)[C@H]4CC[C@]3(C)[C@H]2OC(=O)CC)CCCCC1	-10.4%	–	–
C#CCN(C)Cc1ccccc1	3.01%	–	–
C=CCc1ccccc1OCC(O)CNC(C)C (centres undefined)	2.71%	–	–
COC(=O)C1=C(C)NC(C)=C(C(=O)OCCCN2CCC(c3ccccc3)(c3ccccc3)CC2)C1c1cccc([N+](=O)[O-])c1 (centres undefined)	–	–	28.2 µM (active)
CC(=O)[C@H]1CC[C@H]2[C@@H]3CC=C4C[C@@H](O)CC[C@]4(C)[C@H]3CC[C@]12C	–	–	inactive
O=c1cc(CO)occ1O	3.48%	–	–
CCOC(=O)c1c(N)sc2c1CCN(Cc1ccccc1)C2	-14.6%	–	–
CC(=O)Oc1ccc(C(c2ccc(OC(C)=O)cc2)c2ccccn2)cc1	-29.6%	–	–
Cc1cc(O)c(C(C)C)cc1Cl	-6.31%	–	–
CCOCCOC(=O)/C=C/c1ccc(OC)cc1	–	inactive	–
NS(=O)(=O)c1cc2c(cc1Cl)NC(CSCc1ccccc1)=NS2(=O)=O	0.998%	–	–
